Assay results reported in PubChem BioAssay (EPA / NIEHS).
Records with an inconclusive call do not appear. Active and inactive are the calls of the source. How the source made its calls: active means hit-call score of the fitted dose curve at least 0.9, where 1 is the maximum; inconclusive means response in the unintended direction; inactive means score below 0.9.

Experiment: ATG_XTT_Cytotoxicity: Cytotoxicity Assessment in the Attagene TRANS-FACTORIAL HepG2 Assay (AID 2283584);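 on AC50: cells exposed to compound for 24 h before reading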
Experimental: ATG_XTT_Cytotoxicity is a cell-based, single-readout assay that uses HepG2, a human liver cell line, with measurements taken at 24 hours after chemical dosing in a 24-well plate.ATG_XTT_Cytotoxicity is one of one assay component(s) measured or calculated from the ATG_XTT_Cytotoxicity assay. It is designed to make measurements of cell number, a form of viability reporter, as detected with […] signals by XTT cytotoxicity assay technology.Data from the assay component ATG_XTT_Cytotoxicity was analyzed into 1 assay endpoint. This assay endpoint, ATG_XTT_Cytotoxicity, was analyzed in the positive analysis fitting direction relative to DMSO as the negative control and baseline of activity. Using a type of viability reporter, loss-of-signal activity can be used to understand changes in the viability. Furthermore, this assay endpoint can be referred to as a primary readout, because the performed assay has only produced 1 assay endpoint. To generalize the intended target to other relatable targets, this assay endpoint is annotated to the cell cycle intended target family, where the subfamily is cytotoxicity.
Human liver HepG2 cells are transiently transfected with multiple reporter transcription units (MRTUs) in 6-well plates using FuGene 6 reagent (Roche; 3 ml FuGene/1 mg DNA). The MRTU constructs are regulated by a cis-regulating element (promoter). […] A major difference between the CIS and TRANS system is that in CIS activities of endogenous TFs are measured, whereas the TRANS assay evaluates changes in activities of exogenous, chimeric NR-Gal4 proteins. […] At the end of 24 hour incubation, total RNA was isolated using TriZol reagent (Invitrogen). The isolated RNA is then reverse-transcribed using oligo(dT) primer and Mo-MLV reverse transcriptase (Invitrogen) with DNAse I (Ambion) treatment for 30 min. The one-tenth of the produced cDNA was amplified by PCR using Taq DNA polymerase (Invitrogen) and two reporter sequence-specific primers. The PCR products were fluorescently labeled by primer extension with 6-arboxyfluorescein (6-FAM) 5'-labeled reporter sequence-specific primer (2 min at 95 C, 20 s at 68 C and 10 min at 72 C) and these products were digested with 5U of HpaI (New England Biolabs) for 2h at 37 C. The fragments were purified using Qiaquick PCR columns (Qiagen), analyzed on an ABI 3130xL genetic analyzer (Applied Biosystems) with peak positions identified by using a set of X-rhodamine (ROX)-labeled MapMarker1000 molecular weight standards (BioVentures). The raw capillary electrophoresis data was processed using Attagraph software (Attagene).

Row | Structure (SMILES) | outcome | AC50
1 | CCCCCCCCCCCCS(=O)(=O)Cl | inactive | –
2 | CCOC(=O)CC(C)O (stereo not given) | inactive | –
3 | CC(C)NCC(O)COc1ccc(CC(N)=O)cc1 (stereo not given) | inactive | –
4 | OC[C@H]1O[C@@H](Oc2ccc(O)cc2)[C@H](O)[C@@H](O)[C@@H]1O | inactive | –
5 | CN(C)CCOC(C)(c1ccccc1)c1ccccn1 (stereo not given) | inactive | –
6 | CC(=O)O[C@H]1C[C@@H]2CC[C@@]1(C)C2(C)C | inactive | –
7 | CC(=O)C(C)O (stereo not given) | inactive | –
8 | CCCCCCCCCCCCN1CCCCCC1=O | – | 29.9 µM (active)
9 | CCCCCCC(=O)c1ccccc1 | inactive | –
10 | CCCCC(CC)C(=O)OC(C)C (stereo not given) | inactive | –
11 | CCCCCCCCCC(C)C=O (stereo not given) | inactive | –
12 | Cc1ccc(N)c(S(=O)(=O)O)c1 | inactive | –
13 | COc1ccc(CCC(C)=O)cc1 | inactive | –
14 | CCCCCC(C)=O | inactive | –
15 | CCCCCCC(C)Nc1ccc(Nc2ccccc2)cc1 (stereo not given) | inactive | –
16 | COc1cccc(OC)c1O | inactive | –
17 | C=CC(=O)OCCCC | inactive | –
18 | COc1ccccc1[N+](=O)[O-] | inactive | –
19 | CN1C(=O)c2ccccc2C1=O | inactive | –
20 | Cc1cc(S(=O)(=O)O)ccc1N=Nc1c(O)ccc2ccccc12 | inactive | –

Row | Structure (SMILES) | outcome | AC50
21 | O=C(O)COCC(=O)O | inactive | –
22 | O=C1CCCC=CCCCCCCCCCC1 | inactive | –
23 | C=CCCCCCCCCCC | inactive | –
24 | Nc1ccc2c(O)cc(S(=O)(=O)O)cc2c1 | inactive | –
25 | C/C=C(\C)C(=O)OCCc1ccccc1 | inactive | –
26 | C#CC(C)N(C)C(=O)Nc1ccc(Cl)cc1 (stereo not given) | inactive | –
27 | CCCC(=O)OCCc1ccccc1 | inactive | –
28 | O=C(O)c1ccc(O)cc1 | inactive | –
29 | CCc1ccc(O)c(OC)c1 | inactive | –
30 | CC(Oc1cc(Cl)ccc1Cl)C(=O)O (stereo not given) | inactive | –
31 | CCCC(=O)C(CC)Sc1ccoc1C (stereo not given) | inactive | –
32 | CC(=O)Nc1ccc(C(=O)CCl)cc1 | inactive | –
33 | CC(CN=Cc1ccccc1O)N=Cc1ccccc1O (stereo not given) | inactive | –
34 | CCCCC(CC)COC(C)=O (stereo not given) | inactive | –
35 | COS(=O)(=O)O | inactive | –
36 | CCCC(C)=O | inactive | –
37 | CCOc1ccc(N=Nc2ccc(C=Cc3ccc(N=Nc4ccc(OCC)cc4)cc3S(=O)(=O)O)c(S(=O)(=O)O)c2)cc1 | inactive | –
38 | CCOC(=O)[C@@H](C)Oc1ccc(Oc2nc3ccc(Cl)cc3o2)cc1 | inactive | –
39 | COc1cc(C(C)C)ccc1C | inactive | –
40 | C=CC(C)C#N (stereo not given) | inactive | –
